Among the data in PubChem BioAssay (NCI) are growth values, retold here.

About 83,000 compounds went through this panel and 20% of them were active in at least one assay; those are over-represented in the sample as a whole.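 Values shown are percent growth following 48 h exposure of cells in 96-well plates to a single concentration of compound; below 10 was considered active.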 Values without a mark were called inactive. Activity calls are given as the source filed them.

The test system of the assay is ACHN renal. Nature of the assay: NCI-60 one-dose screen, 48 h (100 = growth as untreated, 0 = no growth, -100 = all killed). Conditions: 10 µM unless noted. The procedure:
Growth inhibition of the ACHN human tumor cell line is measured as a screen for anti-cancer activity. Cells are grown in 96 well plates and exposed to the test compound for 48 hours. Compounds are tested at a single concentration, which is 10^-5 M for most compounds. The reported endpoint is percent growth (GI% or GIPRCNT), where numbers from 0 - 100% represent growth inhibition, and numbers from -100% - 0 represent cell death. For example, a value of 40 represents 60% growth inhibition. A value of 0 means no net growth occurred over the course of the experiment. A value of -40 indicates 40% of cells at the beginning of the experiment died by the end of the experiment. A value of -100 means all cells are dead at the end of the experiment.
NCI-60 Human Tumor Cell Lines Screen was performed using the standard one-dose NCI protocol, which is described in more detail at https://dtp.cancer.gov/discovery_development/nci-60/default.htm.
Compounds with GIPRCNT values below 10 were considered active. Activity score was based on GIPRCNT using the following formula: […]
Score is 0 for GIPRCNT values of 100 or above, 50 for GIPRCNT values of 0, and 100 for GIPRCNT values of -100.
Consider `COc1ccc(C2C3=C(COC3=O)N(CCO)c3cc4c(cc32)OCCO4)cc1` (stereo not given), for which the growth was 96.5%.
Take `CCn1c(Cc2ccccc2Nc2c(Cl)cccc2Cl)nnc1SCC(=O)NN1C(=O)/C(=C/c2cccc(OC)c2OC)SC1=S`: the growth is 96.9%.
With `COc1ccc(C2=NN(/C=C3\SC(=O)NC3=Nc3ccc(F)cc3)C(c3ccc(F)cc3)C2)cc1` (stereo not given), the growth was 93.7%.
For the compound `O=c1c2cc(F)ccc2sc2c(Nc3ccncc3)nc3ccccc3c12`, the growth is 28.5%.
As to `Nc1no[n+]([O-])c1-c1nnc2c(n1)-c1ccccc1C2=O`, the growth was 16%.
Then `COc1cc(/C(C#N)=C/c2nc3c(N4CCOCC4)nc(Cl)nc3n2C)cc(OC)c1OC`, with 13.7%.
Then `O=C(NCCCN1CCC(N2CCCCC2)CC1)C1=Cc2cc(Br)ccc2OC1`, with 37.7%; and `O=C1N=c2ccccc2=C1c1sc(=Nc2ccccc2)n(Nc2ccccc2)c1O`, with 109%; and `CCCCNc1nc(NC(C)(C)C)nc(NC(C)(C)C)n1`, with 62.9%.
As to `Fc1cccc(COc2ccc(Nc3ncnc4onc(-c5ccccc5)c34)cc2)c1`, the growth was 37.1%.
Regarding `CCOC(=O)C1=C(C)c2ccc(OC)c(OC)c2C1`, the growth was 103%.
As to `S=C1NC2(c3ccccc3)CCC(=S)N2c2ccccc21` (stereo not given), the growth was 108%.
On to `NCCCNc1nc2ccccc2c2c(=O)c3cc(F)ccc3sc12`, for which the growth was -66.7% (active).
Next, `Cc1ccccc1CNC(=O)C1CN(c2ccc(Cl)cc2)N(c2ccc(Cl)cc2)C1=O` (stereo not given): 87.4%.
Regarding `O=C(Nc1ncc(Cc2cccc(C(F)(F)F)c2)s1)C1COc2ccccc2O1` (stereo not given), the growth was 97.4%.
In the case of `COc1ccc(CCN2C(=O)/C(=C/c3ccc(C4Oc5ccccc5C5CC(c6cccc(OC)c6)=NN54)cc3)SC2=S)cc1` (stereo not given), the growth is 98.3%.
Then `O=c1oc2ccc(I)cc2c(=O)n1-c1ccc(I)cc1F`, with 4.07% (active).
With `COc1cc(C#N)cc2[nH]c(=O)oc12`, the growth is 99.7%.
Turning to `C#CCn1cc(C=C2C(=O)NC(=O)NC2=O)c2cc(Cl)ccc21`, the growth was 97.4%.
Consider `c1ccc(CNc2nc(Nc3ccccc3)nc3ccccc23)cc1`, for which the growth was 33.7%.
In the case of `CC[C@]1(O)C[C@@H]2CN(CCc3c([nH]c4ccccc34)[C@@](C(=O)OC)(c3cc4c(cc3OC)N(C)[C@H]3[C@@](O)(C(=O)OC)[C@H](OC(=O)CCCBr)[C@]5(CC)C=CCN6CC[C@]43[C@@H]65)C2)C1`, the growth is 28.2%.
With `COc1ccc(CCN2CCC(CN(C)Cc3cnn(-c4ccccc4)c3)CC2)cc1`, the growth is 21.3%.
Turning to `O=S1(=O)CCN(Cc2ccccc2)CC1`, the growth was 97%.
Next, `CC(=O)c1ccc2oc(=O)n(Cc3ccc(C#N)cc3)c(=O)c2c1`: 104%.
For `COc1ccc(-c2nc(N3CCN(C(=O)C4CCCCC4)CC3)c3c4c(sc3n2)CCCC4)cc1`, the growth is 33.5%.
Next, `COC(=O)c1c2c(c(C)[n+]([O-])c1C)C(=O)C=C(NCc1ccccc1)C2=O`: -29.5% (active); `O=C1c2cc(Br)ccc2Oc2cc([N+](=O)[O-])ccc2N1c1ccc(I)cc1F`: 99.7%; `CN(C)c1ccc(N=Cc2ccc(N3CCOCC3)cc2)cc1`: 88.8%.
`O=C(O)c1cn(C2CC2)c2cc(N3CCN(C(=O)C[n+]4ccccc4)CC3)c(F)cc2c1=O`: the growth was 103%.
As to `O=C(NC(=S)Nc1cccc(NC(=S)NC(=O)c2ccccc2)c1)c1ccccc1`, the growth is 60.6%.
In the case of `COc1ccc(/C=C2\SC(=Nc3ccccc3)NC2=O)cc1`, the growth was -70.9% (active).
Next, `CCOC(=O)c1sc(-c2ccc(OS(=O)(=O)C[C@]34CCC(CC3=O)C4(C)C)c(C=O)c2)nc1C`: 39.8%; `O=C(N/N=C/c1ccccc1O)C(=O)Nc1ccc(F)cc1`: 30.4%; `CN1C(=O)N(C)C2(c3ccccc3)n3c(s/c(=C\c4ccccc4)c3=O)=NNC12c1ccccc1` (stereo not given): 95%.
For `O=Cc1c(OCc2cnnn2CC(=O)Nc2ccc(Cl)cc2)ccc2ccccc12`, the growth was 94.9%.
Then `CCC1=C[C@@H]2CN(C1)Cc1c([nH]c3ccccc13)[C@@](C(=O)OC)(c1cc3c(cc1OC)N(C)[C@H]1[C@@](O)(C(=O)OC)[C@H](OC(C)=O)[C@]4(CC)[C@@H]5C[C@@H]5CN5CC[C@]31[C@@H]54)C2`, with 19.6%; and `O=c1c(-c2nc3ccccc3[nH]2)cc2ccccc2n1Cc1cn(Cc2ccccc2Cl)nn1`, with 12.2%.
Then `NCCNc1nc2ccc(F)cc2c2c(=O)c3cc(F)ccc3sc12`, with 31.6%.
Take `Nc1ccc(-c2ccc(-c3ccccc3N)c3[nH]c4ccccc4c23)cc1`: the growth is 32.1%.
With `COCCN(C(=O)Cc1cccs1)C(C(=O)NCc1ccc(OC)cc1)c1ccc(C(C)C)cc1` (stereo not given), the growth was 87.1%.
